# Screening data deposited in PubChem BioAssay by National Center for Advancing Translational Sciences (NCATS).
# MBNL1-CUG inh – MBNL1-poly(CUG) RNA binding inhibition; Q9NR56; TR-FRET MBNL1-His/biotin-(CUG)12 binding, 665/545 ratio; Potency, µM (highest dose often 57.5 µM), for the others: at the highest dose activity change, negative = inhibition, hits mostly inhibitors; 280,000 tested, 0.036% active; AID 2675; active = well fitted inhibition curve with a large enough effect in the signal ratio, with a control signal flat, not every such curve was filed as active; inconclusive = small, poorly fitted or top-dose-only effect, or effect the other way, or a change in a side signal; inactive = no such curve, though single readings can be large or run the other way; the % refers to the signal ratio; note: potency is the fitted concentration of half-maximal effect; % is set by controls: 0 for no effect and ±100 for the full control effect
# Target sequence (Q9NR56 whole entry, looked up): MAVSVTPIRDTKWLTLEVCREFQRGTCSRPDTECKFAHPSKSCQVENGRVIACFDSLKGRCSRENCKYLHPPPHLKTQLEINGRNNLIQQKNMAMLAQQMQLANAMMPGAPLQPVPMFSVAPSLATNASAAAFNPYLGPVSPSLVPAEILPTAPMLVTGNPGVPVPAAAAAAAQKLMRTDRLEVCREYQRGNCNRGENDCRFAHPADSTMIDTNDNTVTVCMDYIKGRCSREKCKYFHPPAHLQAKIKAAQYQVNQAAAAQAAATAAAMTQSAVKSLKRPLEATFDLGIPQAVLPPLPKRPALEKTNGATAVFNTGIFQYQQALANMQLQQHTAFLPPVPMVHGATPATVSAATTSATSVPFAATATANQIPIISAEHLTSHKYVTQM
#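 Compound titration spanned 92 nM–58 uM against the MBNL1-His/biotin-(CUG)12 complex. After 60 min at room temperature with 5 nM streptavidin-XL665 and 0.055 ng/ul terbium anti-His, ratiometric 665/545 nm emission (Ex 340 nm) normalized to controls.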
# Mm-Cpn inhibitor – inhibitors of Methanococcus maripaludis chaperonin TRiC (MmCpn); Potency, µM (series often up to 76.9 µM), without a hit: at the highest dose activity, negative = inhibition, actives largely listed as inhibitors; AID 504842; 330,000 tested, 0.031% active; purified Mm-Cpn ATPase, ADP Transcreener TR-FRET; note: potency is the fitted concentration of half-maximal effect; % is set by controls: 0 for no effect and ±100 for the full control effect; nearly all actives have a fitted effect of over 80% in size
#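 Compound-treated chaperonin, 25 nM final, turns over 10 uM ATP at 37°C for 30 min following a 10 min preincubation; ADP generated competes with ADP-d2 for Eu-cryptate antibody, lowering FRET.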
# Akt phos inh – blocks phosphorylation of Akt. Neuro2A IGF-stimulated pAkt S473 HTRF, 20 min; stronger effect = lower value. activity change, % for hits at 50 µM. 360,000 tested, 0.32% active. AID 651550; in the data active = activity change below about -80%; inconclusive = mostly about -51% to -80%; note: % is set by controls: 0 for no effect and ±100 for the full control effect
#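 Neuro2A cells (4,500/well, DMEM with 0.5% FBS) were treated with compound at a single 50 µM final concentration, stimulated with 6 nM IGF for 20 min at 37 °C, and lysed. Phospho-Akt Ser473 was read by HTRF as 665/615 ratio ×10^4.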
# uPA surface inh – blocks generation of uPA at the cell surface. cell surface uPA generation assay, qHTS. Potency, µM (doses to about 38.3 µM), without a hit: at the top dose activity change, negative = inhibition, hits mostly inhibitors. 330,000 tested, 0.31% active; active = well fitted inhibition curve with a large enough effect; inconclusive = small, poorly fitted or top-dose-only effect; inactive = no such curve, though single readings can be large or run the other way; tested in mouse RAW 264.7 cells; note: potency is the fitted concentration of half-maximal effect; % is set by controls: 0 for no effect and ±100 for the full control effect; nearly all actives have a fitted effect of over 55% in size
# CCT modulator – changes cytosolic chaperonin activity | purified chaperonin ATPase assay, HTRF ADP detection, 30 min | activity change, % (concentration not given with the values), hits read low | 360,000 tested, 0.3% active | AID 651819; in the data active = activity change below about -30%; note: % is set by controls: 0 for no effect and ±100 for the full control effect
#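 TRiC (40 or 20 nM final, by batch activity) in 30 mM Tris pH 7.4, 100 mM KCl, 5 mM MgCl2, 1 mM DTT was treated with compound at 76 uM single dose, then 10 uM ATP, 30 min at 37 °C. ADP was read by HTRF Transcreener.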
# Epigenetic reg – regulators of epigenetic silencing causing reporter derepression in mouse cells; murine LDR cells, GFP reporter derepression, 30 h; Potency, µM (titrated, usually from 53.9 µM), without a hit: top-dose GFP activation, usual class: activators; 280,000 tested, 0.2% active; AID 1865; note: potency is the fitted concentration of half-maximal effect; % of control where 0% means no effect; nearly all actives have a fitted effect of over 60% in size
#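 Derepression of a silenced CMV-GFP reporter in murine LDR cells is scored by enumerating GFP-positive cells with a laser-scanning microplate cytometer after 30 hours of treatment at 37 C.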
# Starred values were filed as active, the others as inactive; i = inactive; ? = inconclusive; · = not tested or not shown. Shown are actives, neighbours in structure and some others; about 0.97% of the full set was active somewhere. Unless noted, calls come from the whole dose curve; as a rule, active = well fitted curve in the direction sought with a large enough effect; inconclusive = small, poorly fitted or top-dose-only effect, or another doubt; inactive = no such curve, though single readings can be large; an effect the other way counts as inactive or inconclusive.
SMILES,MBNL1-CUG inh,Mm-Cpn inhibitor,Akt phos inh,uPA surface inh,CCT modulator,Epigenetic reg
NC(=S)NN=C1CCSCC1,·,·,i,-1.0%,-33.5*,·
CCOC(=O)Cc1ccc(NC(=O)NCc2c(-n3cccc3)sc3c2CCCC3)cc1,·,·,·,·,·,-4.8%
CCN1C(=O)c2cccc3c(NC(=O)c4ccc5c(c4)OCCO5)ccc1c23,6.6%,-1.8%,i,4.4%,0.7,22.4µM*
COc1cc2c(-c3ccc4[nH]ccc4c3)c(-c3ccc(C#N)cc3)oc(=O)c2cc1OC,·,2.8%,i,2.51µM*,-1.3,·
Cc1oc(-c2ccccc2F)nc1CN1CCC(C(=O)NCCc2ccccc2)CC1,·,·,·,·,·,0.0%
COC(=O)/C=C/COc1ccccc1[N+](=O)[O-],10.4%,0.9%,i,11.2µM*,-1.6,0.3%
O=C(Nc1cccc(F)c1)c1ccc2c(c1)OCO2,-2.6%,0.1%,i,-10.9%,-0.2,0.8%
O=C(Nc1ccncc1)C1CCN(S(=O)(=O)c2ccc(Cl)c(C(F)(F)F)c2)CC1,·,1.5%,i,11.2µM*,-1.5,·
Cc1nn(C)c(Cl)c1S(=O)(=O)N[C@@H](c1ccccc1)[C@]1(C)C[C@H]1[C@@H](C)C(=O)Nc1ccc2ccccc2c1,18.7%,-0.5%,i,-26.4%,-69.6*,-0.9%
O=C(Nc1ccc2c(c1)OCCO2)NC1(C(F)(F)F)Oc2ccccc2O1,1.7%,0.3%,i,2.51µM*,0.1,11.8%
O=C(O)CCNc1ccc(NCCC(=O)O)c2c1C(=O)c1ccccc1C2=O,?,44.7µM*,i,-3.6%,0.1,·
O=C(CCCCCn1c(=S)[nH]c2ccc(N3CCOCC3)cc2c1=O)NCc1ccc2c(c1)OCO2,0.0%,0.1%,i,3.6%,-57.0*,-1.8%
Cc1ccc(C(=O)O/N=C/c2c(Cl)n(C)c3ccccc23)cc1,-9.7%,0.8%,-104.8%*,0.5%,-1.9,0.0%
Cc1cc(Cl)ccc1Oc1ncnc2onc(C)c12,-0.7%,-3.0%,i,?,-0.7,0.0%
COc1ccc(NC(=O)CCC(=O)Nc2nnc(CC(C)C)s2)cc1Cl,-1.7%,0.6%,i,1.8%,-3.3,·
CCC1CCCCN1C(=O)CSc1nnc2nc(C)cc(C)n12 (stereo not given),·,-1.3%,i,-3.8%,-39.8*,·
O=C(CN(CC1CCCO1)C(=O)c1nsc(Cl)c1Cl)NC1CCCC1 (stereo not given),5.0%,0.2%,i,-22.6%,-0.7,-0.1%
COc1ccc(NC(=O)CN2C(=O)CSc3ccc(S(=O)(=O)N4CCCC4)cc32)cc1OC,-11.6%,-0.2%,i,5.7%,-36.7*,-1.1%
COC(=O)c1sc(-c2ccccc2)cc1NC(C)=O,?,-12.4%,i,-12.8%,-2.2,1.2%
COc1cc(OC)cc(C(=O)NNC(=O)c2ccccn2)c1,30.6%,0.8%,i,3.3%,2.1,-1.1%
CCCC12CN3CC(C)(CN(C1)C3c1ccc(OC)cc1)C2=O (stereo not given),-5.2%,-1.2%,i,-1.0%,0.3,-0.9%
CCOc1ccc(S(=O)(=O)NC2CCCC2)cc1,-2.4%,?,i,-13.1%,-1.6,·
N#C/C(=C/c1ccc(N2CCCCC2)o1)C(=O)Nc1ccc2ccccc2c1,?,-2.6%,i,?,-0.3,2.51µM*
NC(=O)CCCn1c(C(=O)c2ccc(Cl)cc2)c2ccc([N+](=O)[O-])cc2[n+]1[O-],·,0.2%,i,1.41µM*,-2.9,·
CN(C)S(=O)(=O)c1ccc2c(c1)C(=O)c1cc(S(=O)(=O)N(C)C)ccc1CC2,·,-30.0%,·,4.2%,·,·
SMILES,MBNL1-CUG inh,Mm-Cpn inhibitor,Akt phos inh,uPA surface inh,CCT modulator,Epigenetic reg
O=C(NCCc1c[nH]c2ccccc12)C(=O)c1c[nH]c2ccccc12,5.4%,2.3%,·,-14.9%,-86.6*,·
CCCCOc1ccccc1Cn1c(=O)oc2ccccc21,6.6%,1.5%,-111.6%*,18.5%,-0.6,0.0%
COc1ccccc1C(=O)Nc1nc2cc3c(cc2s1)OCO3,-8.5%,-2.3%,i,-2.5%,1.8,-1.0%
CN1/C(=C\C=C(/C#N)C(=O)Nc2ccc(Cl)cc2)C(C)(C)c2ccccc21,·,-1.4%,i,3.1%,-1.2,22.4µM*
O=c1cc(NC2CCCCCC2)[nH]c(=O)[nH]1,1.3%,-3.2%,-112.0%*,0.1%,-4.6,2.3%
Cc1ccoc1C(=O)Nc1cccc2ccccc12,7.7%,-0.6%,i,?,0.8,·
CCOC(=O)N1CCN(Cc2nc3cc(NC(=O)c4ccco4)ccc3n2C)CC1,-3.1%,-1.5%,·,-6.9%,-57.8*,·
O=C(OCCOCCN=C1NS(=O)(=O)c2ccccc21)c1ccccc1Br,-2.0%,1.1%,i,-1.5%,1.1,·
C=CCOC(=O)N[C@H](/C(C(=O)OC)=C(\C)NCc1ccccc1)c1cccc(OC)c1,·,·,·,·,·,1.1%
Fc1cccc(CSc2ccc3nnc(-c4cccnc4)n3n2)c1,2.8%,-0.6%,i,-3.8%,-30.3*,2.3%
COc1ccc(C(=O)Nc2nc3cc4c(cc3s2)OCCO4)c(OC)c1,-7.8%,-0.8%,i,-12.6%,0.1,2.3%
Cc1cc(NC(=O)CSc2ncn(-c3ccccc3)n2)no1,3.4%,-1.4%,-111.6%*,7.4%,-1.3,-0.9%
COc1ccccc1C(=O)Nc1nc2cc3c(cc2s1)OCCO3,21.4%,-1.2%,i,2.82µM*,-1.5,1.1%
CCc1cc(C(=O)COc2ccc(F)cc2)c(O)cc1O,-3.5%,-14.3%,i,9.7%,5.9,-6.6%
CC1NC(=O)NC1CCCCCC(=O)NCCc1ccccc1 (stereo not given),0.447µM*,-0.4%,i,3.3%,-1.3,1.6%
CCC(C)(C)n1nnnc1C(c1ccc(OC)c(OC)c1)N1CCN(c2ccccc2)CC1 (stereo not given),0.8%,-3.7%,-105.0%*,2.0%,-3.0,0.0%
O=C(N/N=C/C(Cl)=C/c1ccccc1)c1ccc2c(c1)OCO2,·,0.1%,i,6.31µM*,-0.2,·
C=CCNc1nc2c(c(=O)[nH]c(=O)n2C)n1CCCCC,-11.3%,-1.3%,-114.4%*,-8.7%,-1.5,0.9%
C[C@@H]1Cn2cnc(C(=O)NCC(=O)OC(C)(C)C)c2C(=O)N1,·,·,i,·,-2.1,·
COc1ccc2ccccc2c1CN1CCCC(CO)C1 (stereo not given),18.0%,1.0%,-112.3%*,-0.2%,0.1,-1.0%
Cc1c(C(=O)Nc2nc3ccccc3[nH]2)oc2c(Cl)cccc12,-13.0%,0.0%,i,-11.0%,-30.3*,0.0%
CCCCCCNC(=O)c1cc(-c2ccco2)nc2ccccc12,7.2%,-3.7%,i,2.5%,2.0,5.2%
Cc1cc(NC(=O)c2cc(Cl)ccc2Cl)no1,3.8%,0.9%,i,8.9%,1.2,1.9%
CCCCSc1nnc(-c2ccc(NC(C)=O)cc2)n1C,-14.1%,0.2%,i,0.4%,-0.3,2.3%
CCOc1ccc(/C=C(\C#N)C(=O)Nc2cccnc2)cc1,·,-0.6%,i,-2.7%,-62.7*,0.0%
